A selection: hits, their analogues and other compounds. The true share with any hit is near 7.5%.
FLuc counter – firefly luciferase modulation, counter-screen for miR-21 project; hit rate 6.9% among 360,000; P08659; purified FLuc, Km substrates, luminescence inhibition; Potency, µM (series often up to 57.5 µM), inactives show at the highest dose activity change, negative = inhibition, usual class: inhibitors;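 note: plate controls were vehicle for no effect and reference inhibitor for full effect; nearly all actives have a fitted effect of over 55% in size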
Target sequence (P08659 whole entry, looked up): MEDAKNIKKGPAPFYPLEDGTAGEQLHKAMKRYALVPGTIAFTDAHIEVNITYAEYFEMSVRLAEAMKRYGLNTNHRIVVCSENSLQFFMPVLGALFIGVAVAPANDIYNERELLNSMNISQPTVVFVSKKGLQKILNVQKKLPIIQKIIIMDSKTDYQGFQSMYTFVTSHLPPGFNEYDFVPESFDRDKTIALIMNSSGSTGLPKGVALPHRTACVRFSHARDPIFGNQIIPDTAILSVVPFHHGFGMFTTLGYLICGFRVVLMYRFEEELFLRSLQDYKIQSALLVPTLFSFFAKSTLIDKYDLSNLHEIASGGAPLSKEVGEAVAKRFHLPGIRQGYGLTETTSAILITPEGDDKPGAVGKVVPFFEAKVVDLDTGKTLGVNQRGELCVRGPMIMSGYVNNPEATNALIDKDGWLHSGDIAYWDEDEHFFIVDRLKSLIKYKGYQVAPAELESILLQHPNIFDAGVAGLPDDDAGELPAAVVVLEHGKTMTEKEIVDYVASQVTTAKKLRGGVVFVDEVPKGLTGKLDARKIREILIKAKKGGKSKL
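Biochemical qHTS of compounds, final roughly 60 µM downward over six points, against 10 nM purified firefly luciferase using Km concentrations of substrates (10 uM D-luciferin, 10 uM ATP) in Tris acetate pH 7.5 buffer; luminescence output.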
ELG1 genotoxic – induces genotoxicity in HEK293T cells with luciferase-tagged ELG1; HEK293T ELG1-luciferase reporter, luminescence, 16 h; Potency, µM (top dose mostly 46 µM), without a hit: at the highest dose activity change, positive = activation, most hits filed as activators; hit rate 1.3% among 330,000; AID 504466; note: % of control where 0% means no effect; nearly all actives have a fitted effect of over 60% in size
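HEK293T cells expressing luciferase-tagged ELG1 were exposed to compound or DMSO vehicle for 16 hr at 37 °C and 5% CO2. Luciferase activity was then measured with ONE-Glo after 30 min at room temperature.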
SMN2 splice enh – increases expression of the SMN2 splice variant; HEK293 SMN2-luciferase splicing reporter, luminescence, 30-36 h; Potency, µM (titrated, usually from 46.1 µM), for inactives: at the top dose activity change, positive = activation, most hits filed as activators; hit rate 2.8% among 210,000; AID 1458; note: % of control where 0% means no effect; nearly all actives have a fitted effect of over 55% in size
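qHTS luciferase splicing reporter: luminescence rises when SMN2 exon 7 is included in transfected HEK293 cells. Compound exposure lasted 30-36 h at 37C, with 4.5 mM final sodium butyrate as control, followed by a ONE-Glo read.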
NPC1 promoter act – NPC1 promoter activation. Huh7 NPC1 promoter luciferase reporter, 24 h. Potency, µM (highest dose often 9.22 µM), for the others: top-dose activation, hits mostly activators. AID 485313. hit rate 2.4% among 320,000; note: % of control where 0% means no effect; nearly all actives have a fitted effect of over 60% in size
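Compounds in DMSO were transferred onto Huh7 NPC1-luciferase reporter cells pre-incubated 2 h; after 24 h at 37 °C, Amplite reagent was dispensed and luminescence recorded 10 min later.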
Rab9 promoter act – activators of Rab9 promoter. Huh7 Rab9 promoter-luciferase reporter, luminescence, 24 h. Potency, µM (highest dose often 9.22 µM), for inactives: top-dose activation, negative = inhibition, most hits filed as activators. hit rate 2.8% among 320,000. AID 485297; note: % of control where 0% means no effect; nearly all actives have a fitted effect of over 60% in size
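Stable Rab9-luc Huh7, 1500 cells/well, 2 h settle; cmpd in DMSO, 24 h, 37 °C/5% CO2; luciferase reagent 10 min RT; luminescence.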
The depositor's hits bear a star; [ ] = dose if it differs, or a comment. Calls come from the whole dose curve; as a rule, active = well fitted curve in the direction sought with a large enough effect; inconclusive = small, poorly fitted or top-dose-only effect, or another doubt; inactive = no such curve, though single readings can be large; an effect the other way counts as inactive or inconclusive. Potency is the fitted concentration of half-maximal effect.

O=C1CN(CC(=O)Nc2ccc(SC(F)F)cc2)CCN1 was read as FLuc counter 0.0%, ELG1 genotoxic 1.1%, SMN2 splice enh -7.0%, NPC1 promoter act -0.3% and Rab9 promoter act -0.6%.
For N#Cc1ccc(C(=O)CSc2n[nH]c(=O)n2Cc2ccco2)cc1 the results were FLuc counter 0.8%, ELG1 genotoxic -3.7%, NPC1 promoter act 2.3% and Rab9 promoter act -9.4%.
For COc1ccc(-c2cc(C(=O)NNC(=S)NC(=O)c3c(-c4ccccc4)noc3C)[nH]n2)cc1 the results were FLuc counter 9.53µM*, ELG1 genotoxic -7.6%, SMN2 splice enh -7.7%, NPC1 promoter act -3.7% and Rab9 promoter act 2.0%.
`Cc1ccc(-c2nnc(-c3cccc(Br)c3)o2)cc1` gave FLuc counter 4.78µM*, ELG1 genotoxic 8.2µM*, SMN2 splice enh 12.6µM*, NPC1 promoter act inconclusive and Rab9 promoter act inconclusive.
For COc1ccc2oc(=O)c(C(=O)Nc3ccccc3C)cc2c1 the results were FLuc counter 1.69µM*, ELG1 genotoxic inconclusive, NPC1 promoter act 3.16µM* and Rab9 promoter act 3.16µM*.
Cc1ccc(CN(C(=O)c2ccc([N+](=O)[O-])cc2)C2CCS(=O)(=O)C2)o1 (configuration not stated) was read as FLuc counter -0.2%, ELG1 genotoxic -0.4%, NPC1 promoter act 2.1% and Rab9 promoter act -6.3%.
For Cc1ccc(OCC(=O)Nc2ccncc2)c(C)c1 the results were FLuc counter 12µM*, ELG1 genotoxic 12.0%, NPC1 promoter act -4.1% and Rab9 promoter act 3.7%.
CC1CCCCN1C(=O)CSc1nnc(-c2cccs2)o1 (configuration not stated) was read as FLuc counter 21.3µM*, ELG1 genotoxic inconclusive, NPC1 promoter act 3.55µM* and Rab9 promoter act 2.24µM*.
COc1ccc(Cc2nc3ccc(C(=O)N4C[C@@H](C)O[C@@H](C)C4)cc3o2)cc1OC was read as FLuc counter 15.1µM*, ELG1 genotoxic inconclusive, NPC1 promoter act 26.1% and Rab9 promoter act 10.3%.
For O=C(c1cc(-c2ccccc2)nc2ccccc12)N1CCCc2ccccc21 the results were FLuc counter 16.9µM*, ELG1 genotoxic -2.7%, SMN2 splice enh -11.9%[1.84 µM], NPC1 promoter act -0.9% and Rab9 promoter act 11.4%.
Screening C/C=C/C(=O)N1CC2(CC(c3cccc(NC(=O)COc4ccc(Cl)cc4)c3)=NO2)C[C@@H]1C(N)=O (some centres not stated) returned FLuc counter 19µM*, ELG1 genotoxic -4.3%, NPC1 promoter act inconclusive and Rab9 promoter act -6.0%.
For Cc1ccc(CNC(=O)c2ccc3c(c2)N(Cc2ccccc2)C(=O)c2ccccc2S3(=O)=O)cc1 the results were FLuc counter -0.7% and SMN2 splice enh -3.6%.
O=C(Cn1cnc2ccccc2c1=O)c1ccccc1 was read as FLuc counter inconclusive, ELG1 genotoxic 10.6%, SMN2 splice enh inconclusive, NPC1 promoter act 15.0% and Rab9 promoter act 10.8%.
For COc1ccccc1C(=O)Nc1ccc(NC(=O)c2cccs2)cc1 the results were FLuc counter inconclusive and SMN2 splice enh 11.9%.
Screening Cc1cc(/C=N/Nc2ncnc(N)c2[N+](=O)[O-])c(C)n1-c1ccccc1 returned FLuc counter 0.0757µM*, ELG1 genotoxic inconclusive, NPC1 promoter act inconclusive and Rab9 promoter act -18.1%.
CCCCCCOc1ccc(N2C(=O)CC(NCCc3ccc(S(N)(=O)=O)cc3)C2=O)cc1 (configuration not stated) was read as FLuc counter -1.8%, ELG1 genotoxic 0.8%, SMN2 splice enh 48.9%, NPC1 promoter act 2.2% and Rab9 promoter act 0.8%.
Screening COc1ccc(OC)c(NC(=O)Cn2c(C)nc3ccccc3c2=O)c1 returned FLuc counter 9.53µM*, ELG1 genotoxic inconclusive, NPC1 promoter act 3.16µM* and Rab9 promoter act 19.0%.
O=C(NCC1CCCO1)c1ccc2c3n(nc2c1)-c1ccccc1CO3 (configuration not stated) was read as FLuc counter 4.78µM*, ELG1 genotoxic inconclusive, NPC1 promoter act 1µM* and Rab9 promoter act 1.12µM*.
`CCOC(=O)C(C)Sc1ncc(-c2ccccc2)cn1` (configuration not stated) gave FLuc counter 21.3µM*, ELG1 genotoxic 8.2%, SMN2 splice enh 3.4%, NPC1 promoter act 5.1% and Rab9 promoter act 23.0%.
Screening O=C(N/N=C/c1ccc2c(c1)OCO2)c1ccc(NS(=O)(=O)c2cccs2)cc1 returned FLuc counter 9.53µM*, ELG1 genotoxic 3.7%, SMN2 splice enh 13.4%, NPC1 promoter act 9.2% and Rab9 promoter act 17.6%.
CCCn1c(SCC(=O)NC2CC2)nnc1-c1cccs1 was read as FLuc counter 2.3%, ELG1 genotoxic 6.7%, NPC1 promoter act 4.6% and Rab9 promoter act 25.0%.
`CC(=O)Nc1ccc(C(=O)N/N=C/c2ccncc2)cc1` gave FLuc counter -6.4%, ELG1 genotoxic 13.9%, SMN2 splice enh -15.6%, NPC1 promoter act 0.6% and Rab9 promoter act 0.4%.
O=C1C=C(Nc2ccc(Cl)cc2)CC(c2ccc(Cl)cc2)C1 (configuration not stated) was read as FLuc counter 10.7µM*, ELG1 genotoxic 8.6%, SMN2 splice enh -13.1%, NPC1 promoter act -2.9% and Rab9 promoter act 0.5%.
`CCN(CC)c1ccc(-c2nn3c(-c4n[nH]c5c4CCC5)nnc3s2)cc1` gave FLuc counter 21.3µM*, ELG1 genotoxic 1.2%, SMN2 splice enh 4.1%, NPC1 promoter act -8.9% and Rab9 promoter act -13.3%.
COc1ccc(-c2noc(-c3ccccc3C(=O)NCc3ccco3)n2)cc1 was read as FLuc counter inconclusive, ELG1 genotoxic -1.2%, SMN2 splice enh 24.5%, NPC1 promoter act 3.2% and Rab9 promoter act 17.2%.
For Cc1sc2ncn(CC(=O)N3CCN(c4ccc(F)cc4)CC3)c(=O)c2c1S(=O)(=O)N1CCC(C)CC1 the results were FLuc counter 3.5% and SMN2 splice enh -2.5%.
C/C(=N\NC(=O)c1cccc(N/N=C(\C)c2ccccc2)c1)c1ccccc1 was read as FLuc counter 13.5µM*, ELG1 genotoxic 13.3%, SMN2 splice enh 20µM*, NPC1 promoter act inconclusive and Rab9 promoter act inconclusive.
For CCN(CC)C(=O)c1sc(NC(=O)c2cccs2)c(C#N)c1C the results were FLuc counter -13.9%, ELG1 genotoxic -3.1%, NPC1 promoter act -7.7% and Rab9 promoter act -8.5%.
For CSCCC(NS(=O)(=O)c1ccc2c(c1)oc(=O)n2C)C(=O)N1CCN(c2ccc(F)cc2)CC1 (configuration not stated) the results were FLuc counter -2.3%.
Screening O=C(CN1C(=O)COc2ccccc21)NCCCN1CCOCC1 returned FLuc counter 3.9%, ELG1 genotoxic 0.6%, NPC1 promoter act 0.3% and Rab9 promoter act 1.1%.
For COc1ccc(NC(=O)CCN2C(=O)c3ccccc3C2=O)cc1 the results were FLuc counter 4.0%, ELG1 genotoxic 0.0%, NPC1 promoter act -5.5% and Rab9 promoter act 4.3%.
